High-throughput results as filed in PubChem BioAssay.
A selection: hits, their analogues and other compounds. The true share with any hit is near 10%.
SW480 rerep = inducers of DNA re-replication in SW480 colon cancer cells | SW480 DNA re-replication, Hoechst DNA content imaging, 48 h | Potency, µM (titrated, usually from 46.1 µM), inactives show at the top dose re-replication activation, most hits filed as activators | actives 1.8% (n = 340,000) | AID 624297; also: % of control where 0% means no effect; nearly all actives have a fitted effect of over 55% in size
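First, 250 cells per well were seeded. Next, compound or vehicle (23 nL) was pinned in, plates sat 48 hr at 37 C. Finally Hoechst was added for 40 min before fluorescence scanning.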
RORgamma inh = blocks mouse ROR gamma transcriptional activity. P51450. Drosophila S2 Gal4-RORgamma UAS-luciferase reporter, 20 h. Potency, µM (highest dose often 53.6 µM), without a hit: at the top dose activity change, negative = inhibition, usual class: inhibitors. actives 5.4% (n = 310,000). AID 2551; also: % is scaled to controls: 0 for no effect and ±100 for the full control effect; nearly all actives have a fitted effect of over 60% in size
Target sequence (P51450 whole entry, looked up, the tested form may be a part): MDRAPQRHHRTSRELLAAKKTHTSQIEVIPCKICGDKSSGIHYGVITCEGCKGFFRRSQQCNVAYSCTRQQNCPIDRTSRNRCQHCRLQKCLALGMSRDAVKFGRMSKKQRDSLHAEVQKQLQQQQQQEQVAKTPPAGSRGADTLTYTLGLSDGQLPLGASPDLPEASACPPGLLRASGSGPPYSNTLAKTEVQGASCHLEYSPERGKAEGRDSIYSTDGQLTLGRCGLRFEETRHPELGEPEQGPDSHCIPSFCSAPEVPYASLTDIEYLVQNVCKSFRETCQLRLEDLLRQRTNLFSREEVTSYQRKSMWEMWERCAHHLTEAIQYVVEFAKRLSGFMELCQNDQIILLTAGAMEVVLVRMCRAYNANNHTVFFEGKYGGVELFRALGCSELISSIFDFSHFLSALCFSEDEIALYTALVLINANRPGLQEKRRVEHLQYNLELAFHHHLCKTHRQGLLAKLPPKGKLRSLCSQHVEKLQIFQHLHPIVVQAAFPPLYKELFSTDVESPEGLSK
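Stable Schneider cell line, Gal4 DNA-binding domain fused to ROR gamma, UAS-luciferase. Cmpd 1 hr RT → CuSO4 700 uM final → 20 hr RT → luciferase reagent 10 min → luminescence.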
MCF10A rereplic = induces DNA re-replication in MCF 10a normal breast cells; Potency, µM (doses to about 46.1 µM), for inactives: at the top dose activity, positive = re-replication, usual class: activators; AID 624296; actives 2.9% (n = 350,000); MCF 10A DNA re-replication, Hoechst nuclear intensity, 48 h; also: % of control where 0% means no effect; nearly all actives have a fitted effect of over 50% in size
VP16 counter = counter-screen for ROR gamma inhibitors: Gal4-VP16 reporter | Drosophila S2 Gal4-VP16 UAS-luciferase, luminescence, 20 h | Potency, µM (titrated, usually from 53.6 µM), for inactives: at the highest dose activity, negative = inhibition, most hits filed as inhibitors | actives 3.5% (n = 310,000);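 also: Gal4-VP16 expression switched on by copper sulfate through the metallothionein promoter; % is scaled to controls: 0 for no effect and ±100 for the full control effect; nearly all actives have a fitted effect of over 50% in size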
KB-V1 MDR tox = KB-V1 MDR subline cytotoxicity. Potency, µM (highest dose often 46.1 µM), usual class: cytotoxic. actives 3.4% (n = 400,000). KB-V1 MDR cells viability, CellTiter-Glo, 72 h. AID 1347076; also: % is scaled to controls: 0 for no effect and ±100 for the full control effect; nearly all actives have a fitted effect of over 60% in size
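Readout: CellTiter-Glo luminescence, 10 min after addition. Cells: KB-V1 MDR subline, 72 h at 37 degrees C with compound. Analysis: corrected, normalized data fitted to concentration-effect curves.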
KB-3-1 cytotox = kills parental KB-3-1 adenocarcinoma cells | KB-3-1 viability, CellTiter-Glo ATP luminescence, 72 h | Potency, µM (titrated, usually from 46.1 µM), most hits filed as cytotoxic | actives 1.4% (n = 400,000) | AID 1347075; also: % is scaled to controls: 0 for no effect and ±100 for the full control effect; nearly all actives have a fitted effect of over 60% in size
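Screening of KB-3-1 cells (DMEM, 10% FBS, phenol-red free) ran from lowest to highest compound concentration; after 72 h at 37 °C viability was read luminescently and curves fitted.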
Numbers without * were called inactive; i = inactive; ? = inconclusive; / = no result shown; ! = not active in a repeat; [ ] = dose if it differs, or a comment. Calls follow the shape of the dose curve; as a rule, active = well fitted curve in the direction sought with a large enough effect; inconclusive = small, poorly fitted or top-dose-only effect, or another doubt; inactive = no such curve, though single readings can be large; an effect the other way counts as inactive or inconclusive. Potency is read from the fitted curve at half-maximal effect.

SMILES | SW480 rerep | RORgamma inh | MCF10A rereplic | VP16 counter | KB-V1 MDR tox | KB-3-1 cytotox
COc1cc(Cl)c(C)cc1NC(=O)Cn1ncc2c3ccccc3n(Cc3ccccc3)c2c1=O | / | / | / | / | i | i
O=C(NN=C(c1ccccc1)c1ccccn1)c1ccccc1 | 10µM* | / | ? | / | ? | ?
COc1c(Br)cc([N+](=O)[O-])c(OC)c1C(=O)NC(=O)Nc1c(Cl)cccc1Cl | ? | -1% | ? | 26% | ? | i
CC1=CC(C)(C)NC(=S)N1c1cccc(Cl)c1 | 0% | / | 5% | / | i | i
O=C(Cc1ccc(NC(=O)N2CCCCc3ccccc32)cc1)Nc1ccccc1Br | / | / | / | / | ? | i
CC(C)c1c(C(=O)N/N=C/c2ccc(OCc3ccccc3)cc2)nnn1-c1nonc1N | ? | -8% | 11% | -3% | i | i
COc1cccc(NC(=O)Cn2c(=O)n(Cc3ccc(C(=O)NCc4ccc5c(c4)OCO5)cc3)c(=O)c3ccccc32)c1 | / | / | / | / | i | i
O=C(Nc1ccc(F)c(Cl)c1)[C@@H]1O[C@H](CO)[C@H](O)[C@H](O)[C@H]1O | / | / | / | / | i | i
O=C(Nc1nnc(-c2cccs2)o1)c1ccco1 | -8% | 2.5µM* | 7% | 6.3µM* | i | i
CCN(CC)S(=O)(=O)c1ccc2c(c1)c(=O)c(C(=O)NCc1ccc(Cl)cc1)cn2C | / | / | / | / | i | i
Cc1nc2c(-c3ccc(F)cc3)cnn2c(N)c1-c1ccccc1 | ? | 0.045µM* | ? | ? | i | i
COc1cccc(CN(C)C(=O)CSc2nc3ccccc3[nH]2)c1OC | -3% | 18% | 2% | -17% | 16µM* | i
CCN(CC)S(=O)(=O)c1ccc(NC(=O)c2c(C)oc3ncnc(N4CCCCC4)c23)cc1 | / | / | / | / | i | i
Cc1cccc(NC(=O)c2nc[nH]c2C(=O)NC[C@@H](C)O)c1 | / | / | / | / | i | i
O=C1NCCc2c1[nH]c1ccc([N+](=O)[O-])cc21 | 10% | 18% | 1% | -7% | 0.92µM* | 1.6µM*
Cc1cc(C(=O)C(C)OC(=O)c2ccc(NC(=O)CC#N)cc2)c(C)n1-c1ccccc1 (centres undefined) | 3.3µM* | / | ? | / | i | i
Cc1ccc(-c2nc3cnccn3c2Nc2c(C)cccc2C)o1 | ? | 11µM* | 21µM* | -11% | i | i
O=c1oc2cc(Oc3c([N+](=O)[O-])cc(C(F)(F)F)cc3[N+](=O)[O-])ccc2c2c1CCCC2 | -1% | 8% | 19% | 6% | ? | ?
O=c1c2ccccc2nc2n1CCN2Cc1ccc(Cl)cc1 | -13% | ? | -6% | 0%[0.365 µM] | 4.6µM* | 16µM*
Nc1cc(N2CCCC2)c(Cl)cc1[N+](=O)[O-] | -1% | 34% | 14% | ? | 8.2µM* | ?
Cc1ccc(NC(=O)N2CCN(C(=O)c3nsc4ccccc34)CC2)cc1C | / | / | / | / | i | i
Cc1ccc(C2=CC(c3ccccc3)n3ncnc3N2)cc1 (centres undefined) | ? | / | 11% | / | i | i
COc1ccc(Oc2ncc3nc(-c4ccc(F)cc4)c(=O)n(Cc4cccs4)c3n2)cc1 | / | -20% | / | -4% | / | /
CN1C(=O)CCS(=O)(=O)C1c1ccc(Cl)c(Cl)c1 (centres undefined) | / | / | / | / | i | i
CCOc1ccc(NC(=O)c2cc(OC)nc3ccccc23)cc1 | ? | 4% | 23µM* | -5% | ? | 1.2µM*
SMILES | SW480 rerep | RORgamma inh | MCF10A rereplic | VP16 counter | KB-V1 MDR tox | KB-3-1 cytotox
COc1ccc(/C=N/NC(=O)c2cccc3ccccc23)c(OC)c1OC | -14% | / | 15µM* | / | ? | ?
CC(C)C(NS(=O)(=O)c1cccc2nsnc12)C(=O)Nc1nc2ccc(Cl)cc2s1 (centres undefined) | -3% | 22µM* | -6% | ? | i | ?
OC(c1cc(Cl)cc(Cl)c1)c1ncc(-c2cccc(F)c2)[nH]1 (centres undefined) | / | / | / | / | i | i
OCC[C@@H]1C[C@H](O)[C@@H](O)[C@]2(OCc3ccc(CO)cc32)O1 | / | / | / | / | i | i
c1ccc2c(CSc3nnc(-c4ccncc4)o3)cccc2c1 | 0% | -24% | ? | -14% | 15µM* | i
CN(C)CCNc1ncnc2c1sc1nc(N3CCOCC3)c3c(c12)CC(C)(C)SC3 | ? | -44% | 21µM* | ? | ? | ?
CNC(=O)c1ccc(CSc2nc3cccnc3n2Cc2cccc(F)c2)cc1 | / | / | / | / | i | ?
Cc1ccc(-n2c(SCC(=O)N3CC(=O)Nc4ccccc43)nc3ccccc3c2=O)cc1 | 12% | ? | 16% | -3% | 18µM* | ?
CCOc1ccc(NC(=O)C(=O)NCCc2csc(-c3ccc(F)cc3)n2)cc1 | / | / | / | / | i | i
CCOC(=O)C1CCN(c2ncnc3c2nnn3C)CC1 | / | / | / | / | i | i
CCc1ccc(CNC(=O)CN2C(=O)CSc3c2c(C)nn3-c2ccccc2)cc1 | / | / | / | / | i | i
c1ccc2nc(-c3cc4ccccc4s3)ccc2c1 | / | / | / | / | i | i
FC(F)(F)c1ccc(/C=N/n2c(COc3ccccc3)n[nH]c2=S)cc1 | -1% | ? | 7% | -16% | ? | i
CC1(c2nnnn2-c2ccc3c(c2)OCCO3)CCC(=O)N1C1CCN(Cc2ccccc2)CC1 (centres undefined) | / | / | / | / | i | i
CC1CC(C)(C)NC(=S)N1CCC(=O)NCCc1ccc(Cl)cc1 (centres undefined) | -2% | 1.6µM* | -2% | 7.9µM* | ? | i
CCOc1ccccc1N1CCN(C(=O)c2cc3c(C)cc(C)cc3[nH]2)CC1 | 21µM* | 0% | ? | -10% | 23µM* | 18µM*
Cc1c(Cl)cccc1N=Cc1ccc([N+](=O)[O-])s1 | ? | ? | ? | 20µM* | i | i
N=C1SCC(=O)N1c1ccc(Cl)cc1 | ? | 5% | 0% | -5% | ? | 15µM*
Cc1sc2ncn(CC(=O)N(C)c3cccc(C(F)(F)F)c3)c(=O)c2c1S(=O)(=O)N1CCN(c2ncccn2)CC1 | / | / | / | / | i | i
